# Data taken from PubChem BioAssay (EPA / NIEHS).
# Calls of active or inactive are those of the source. Rule for the calls: active = hit-call score of the fitted dose curve at least 0.9, where 1 is the maximum; inactive = score below 0.9.
# What was measured:
# [1] = molecular target: CCAAT/enhancer-binding protein beta (Homo sapiens) (UniProt P17676); assay: ATG_C_EBP_CIS: Attagene CIS-FACTORIAL HepG2 Assay for human CCAAT/Enhancer Binding Protein (C/EBP) beta (AID 2282927); details: HepG2 Attagene cis-factorial transcription factor reporter; actives raise or lower the signal
# Summary of the method: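 Transiently transfected HepG2 (MRTU library, endogenous TF-driven promoters); 24 h dosing; total RNA → oligo(dT) RT → PCR → 6-FAM primer extension → HpaI digest → CE; fit bidirectionally vs DMSO.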
# [2] = ATG_CMV_CIS: Attagene CIS-FACTORIAL HepG2 Assay for human CMV (Internal Marker) (AID 2282928); details: HepG2 CMV promoter reporter, transcription factor profiling; actives raise or lower the signal;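 note: endpoint acts as a background internal control marker rather than a target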
# Summary of the method: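 Endogenous transcription factor activity read in HepG2 via transfected cis-promoter reporter units. After 24 h dosing, reporter mRNA measured by RT-PCR/capillary electrophoresis; gain or loss of signal fit relative to DMSO.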
# [3] = ATG_DR4_LXR_CIS: Attagene CIS-FACTORIAL HepG2 Assay for human Liver X Receptor (LXR), DR4 submotif (AID 2282929); details: HepG2 Attagene DR4 cis-reporter, mRNA transcription; actives raise or lower the signal
# Summary of the method: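 Transiently transfected HepG2 liver cells; cis-regulated reporters; 24 h dosing. RT-PCR plus CE read-out of reporter mRNA. DMSO baseline, bidirectional curve fitting.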
# [4] = ATG_AP_1_CIS: Attagene CIS-FACTORIAL HepG2 Assay for human Activator Protein 1 (AP-1) (AID 2282931); details: HepG2 Attagene cis-factorial AP-1 reporter mRNA; actives raise or lower the signal
# Summary of the method: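 We transfected HepG2 cells transiently with a set of cis-regulated reporter transcription units, dosed them for 24 h, and quantified reporter mRNA via RT-PCR and capillary electrophoresis, scoring gain or loss of signal relative to DMSO.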
# [5] = ATG_BRE_CIS: Attagene CIS-FACTORIAL HepG2 Assay for human Bone Morphogenetic Protein (BMP) Response Element (BRE) (AID 2282933); details: HepG2 BMP response element reporter, Attagene transcription factor profiling; actives raise or lower the signal
# Summary of the method: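 Endogenous transcription factor activity read in transiently transfected HepG2 cells after 24 h chemical exposure. Bidirectional curve fitting against DMSO; readout is reporter transcript level by RT-PCR with capillary electrophoresis of labelled products.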
# [6] = ATG_E_Box_CIS: Attagene CIS-FACTORIAL HepG2 Assay for human Enhancer Box (E-box) (AID 2282936); details: HepG2 E-box cis-reporter transcription, actives raise or lower the signal
# Summary of the method: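 First, HepG2 cells receive multiple cis-regulated reporter constructs by transient transfection. Next, chemicals are applied for 24 h. Finally, reporter mRNA is quantified via RT-PCR and capillary electrophoresis, with DMSO as baseline.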
# [7] = ATG_EGR_CIS: Attagene CIS-FACTORIAL HepG2 Assay for human Early Growth Response 1 (EGR1) (AID 2282938); details: HepG2 Attagene CIS-FACTORIAL EGR reporter mRNA; actives raise or lower the signal
# Summary of the method: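 Multiplexed cis-reporter system in human hepatoma HepG2 cells, transiently transfected. Cells are dosed for 24 h; reporter transcripts are amplified, fluorescently tagged and sized by capillary electrophoresis, with DMSO as negative control.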
# [8] = ATG_M_19_CIS: Attagene CIS-FACTORIAL HepG2 Assay for M19 Transcription Factor (Internal Marker) (AID 2282939); details: HepG2 Attagene CIS-FACTORIAL M19 internal marker reporter; actives raise or lower the signal
# Summary of the method: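 Internal marker readout, fitted in both directions against DMSO, from HepG2 cells carrying transfected cis-element reporter constructs; RT-PCR and capillary electrophoresis of reporter mRNA after 24 h exposure.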
# [9] = ATG_Ets_CIS: Attagene CIS-FACTORIAL HepG2 Assay for human Erythroblast Transformation Specific (ETS) (AID 2282941); details: HepG2 ETS cis-reporter transcription, actives raise or lower the signal
# Summary of the method: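 Steps: transfect HepG2 with multiple reporter units; treat compound 24 h; isolate RNA, DNase-treat, reverse-transcribe; PCR-amplify, label with 6-FAM, digest with HpaI; separate by capillary electrophoresis. Activity fitted both directions versus DMSO.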
# [10] = ATG_FoxO_CIS: Attagene CIS-FACTORIAL HepG2 Assay for human Forkhead box O (FoxO) (AID 2282943); details: HepG2 Attagene cis-reporter, FoxO element, mRNA; actives raise or lower the signal
# Summary of the method: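 Read-out: fluorescence of 6-FAM-labelled reporter cDNA fragments resolved by capillary electrophoresis. Transiently transfected HepG2 cells were dosed for 24 h; activity fitted in both directions relative to DMSO controls.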
# [11] = ATG_GATA_CIS: Attagene CIS-FACTORIAL HepG2 Assay for human GATA Binding Protein (AID 2282944); details: HepG2 GATA cis-element reporter, Attagene multiplex mRNA; actives raise or lower the signal
# Summary of the method: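 Reporter transcripts from a GATA cis-regulated unit, among multiplexed reporters in transfected HepG2 cells, were measured by RT-PCR with capillary electrophoresis after 24 h dosing. Induction or loss scored relative to DMSO.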
# [12] = ATG_ISRE_CIS: Attagene CIS-FACTORIAL HepG2 Assay for human Interferon Regulatory Factor 1 (IRF1) binding to an Interferon-Stimulated Response Element (ISRE) (AID 2282948); details: HepG2 ISRE cis-reporter (Attagene), mRNA transcription readout; actives raise or lower the signal
# Summary of the method: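 Transfected HepG2 (multiple reporter transcription units, cis elements) dosed 24 h. RNA → oligo(dT) RT → PCR → 6-FAM primer extension → HpaI → CE. DMSO = negative control/baseline.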
# [13] = ATG_M_06_CIS: Attagene CIS-FACTORIAL HepG2 Assay for M06 Transcription Factor (Internal Marker) (AID 2282950); details: HepG2 Attagene CIS-FACTORIAL M06 internal marker reporter; actives raise or lower the signal
# Summary of the method: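 Serves as a background control readout. Transfected HepG2 exposed to compounds for 24 h, then reporter transcripts quantified by fluorescent RT-PCR and capillary electrophoresis. Both directions fitted against DMSO baseline.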
# [14] = ATG_MRE_CIS: Attagene CIS-FACTORIAL HepG2 Assay for human Metal Responsive Element (MRE) (AID 2282954); details: HepG2 MRE cis-reporter transcription, Attagene multiplex; actives raise or lower the signal
# Summary of the method: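 Fluorescent reporter fragments separated by capillary electrophoresis give mRNA induction for the MRE unit after 24 h treatment of transfected HepG2 cells. Endogenous transcription-factor activity is read; DMSO serves as negative control and baseline.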
# [15] = molecular target: Paired box protein Pax-6 (Homo sapiens) (UniProt P26367); assay: ATG_Pax6_CIS: Attagene CIS-FACTORIAL HepG2 Assay for human Paired Box 6 (PAX6) (AID 2282956); details: HepG2 CIS-FACTORIAL PAX6 reporter transcription, RNA readout; actives raise or lower the signal
# Summary of the method: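 Transient MRTU transfection of HepG2 → compound exposure 24 h → TriZol RNA, oligo(dT) RT → PCR, 6-FAM primer extension, HpaI cut → capillary electrophoresis; activity fitted both directions against DMSO.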
# [16] = ATG_Sox_CIS: Attagene CIS-FACTORIAL HepG2 Assay for human SRY-box transcription factor (SOX) (AID 2282960); details: HepG2 Attagene cis-factorial SOX reporter, mRNA; actives raise or lower the signal
# Summary of the method: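 Fluorescence-labelled cDNA fragments from reporter transcripts, sized by CE, give the signal. Cells: HepG2, transiently transfected with cis-regulated reporter units. Exposure 24 h; DMSO negative control; bidirectional curve fitting.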
# [17] = molecular target: Transcription factor Sp1 (Homo sapiens) (UniProt P08047); assay: ATG_Sp1_CIS: Attagene CIS-FACTORIAL HepG2 Assay for human Specificity Protein 1 (Sp1) (AID 2282961); details: HepG2 Sp1 cis-reporter transcription, actives raise or lower the signal
# Summary of the method: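 Chemicals are dosed onto HepG2 cells transfected with multiple cis-promoter reporter constructs, and after 24 h reporter RNA is reverse-transcribed, PCR-amplified and resolved by capillary electrophoresis for fluorescence quantitation; activity is scored up or down against DMSO.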
# [18] = molecular target: Signal transducer and activator of transcription 3 (Homo sapiens) (UniProt P40763); assay: ATG_STAT3_CIS: Attagene CIS-FACTORIAL HepG2 Assay for human Signal Transducer and Activator of Transcription 3 (STAT3) (AID 2282963); details: HepG2, Attagene cis-factorial STAT3 reporter transcription; actives raise or lower the signal
# Summary of the method: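 Values derive from bidirectional fits relative to DMSO of reporter mRNA levels, measured by RT-PCR with capillary electrophoresis, in HepG2 cells carrying transiently transfected cis-regulated reporter units and exposed 24 h.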
# [19] = ATG_TA_CIS: Attagene CIS-FACTORIAL HepG2 Assay for human TA Basal Promoter (AID 2282964); details: HepG2 Attagene CIS-factorial TA basal promoter reporter; actives raise or lower the signal
# Summary of the method: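 Background-control readout: TA basal promoter reporter mRNA, fitted in both directions relative to DMSO. Measured by RT-PCR and capillary electrophoresis 24 hours after treating HepG2 human liver cells transiently carrying multiplexed cis-regulated reporter constructs.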
# [20] = ATG_TCF_b_cat_CIS: Attagene CIS-FACTORIAL HepG2 Assay for human T-Cell-Factor with beta-catenin (TCF/b-cat) (AID 2282965); details: HepG2 TCF/beta-catenin cis-reporter transcription, actives raise or lower the signal
# Summary of the method: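 HepG2, transient MRTU transfection, cis-element-driven reporters (endogenous TFs). 24 h compound exposure. Readout: reporter mRNA by RT-PCR + 6-FAM primer extension, HpaI digest, capillary electrophoresis. Gain/loss fit vs DMSO baseline.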
# CCAAT/enhancer-binding protein beta (Homo sapiens), sequence (P17676 whole entry, looked up): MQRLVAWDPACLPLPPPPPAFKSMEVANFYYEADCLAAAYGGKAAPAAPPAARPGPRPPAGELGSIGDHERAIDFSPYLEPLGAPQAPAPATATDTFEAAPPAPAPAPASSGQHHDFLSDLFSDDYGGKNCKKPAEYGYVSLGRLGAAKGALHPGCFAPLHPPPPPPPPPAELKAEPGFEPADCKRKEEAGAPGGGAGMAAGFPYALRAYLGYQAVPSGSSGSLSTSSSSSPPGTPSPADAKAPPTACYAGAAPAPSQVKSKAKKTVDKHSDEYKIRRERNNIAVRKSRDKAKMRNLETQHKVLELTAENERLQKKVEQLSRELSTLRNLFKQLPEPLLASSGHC
# Transcription factor Sp1 (Homo sapiens), sequence (P08047 whole entry, looked up): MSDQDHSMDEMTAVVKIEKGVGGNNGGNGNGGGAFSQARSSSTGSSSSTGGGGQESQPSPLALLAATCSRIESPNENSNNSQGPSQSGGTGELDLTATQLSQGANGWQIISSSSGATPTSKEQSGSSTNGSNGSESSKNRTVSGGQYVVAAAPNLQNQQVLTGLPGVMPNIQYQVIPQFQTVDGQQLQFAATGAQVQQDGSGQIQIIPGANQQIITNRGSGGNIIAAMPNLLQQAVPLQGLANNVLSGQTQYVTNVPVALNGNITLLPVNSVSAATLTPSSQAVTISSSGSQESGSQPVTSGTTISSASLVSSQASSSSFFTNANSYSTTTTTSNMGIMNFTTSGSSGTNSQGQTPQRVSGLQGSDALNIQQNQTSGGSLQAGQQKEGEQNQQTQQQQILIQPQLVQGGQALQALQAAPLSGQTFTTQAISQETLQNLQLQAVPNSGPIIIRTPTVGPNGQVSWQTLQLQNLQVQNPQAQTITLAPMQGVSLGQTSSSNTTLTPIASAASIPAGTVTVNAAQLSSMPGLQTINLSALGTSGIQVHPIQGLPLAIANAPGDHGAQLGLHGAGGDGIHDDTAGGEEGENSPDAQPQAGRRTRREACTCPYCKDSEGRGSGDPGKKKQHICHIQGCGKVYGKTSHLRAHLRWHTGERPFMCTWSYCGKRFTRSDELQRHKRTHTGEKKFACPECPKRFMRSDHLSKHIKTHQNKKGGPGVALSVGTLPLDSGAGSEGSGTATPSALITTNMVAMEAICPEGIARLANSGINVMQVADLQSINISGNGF
# Signal transducer and activator of transcription 3 (Homo sapiens), sequence (P40763 whole entry, looked up): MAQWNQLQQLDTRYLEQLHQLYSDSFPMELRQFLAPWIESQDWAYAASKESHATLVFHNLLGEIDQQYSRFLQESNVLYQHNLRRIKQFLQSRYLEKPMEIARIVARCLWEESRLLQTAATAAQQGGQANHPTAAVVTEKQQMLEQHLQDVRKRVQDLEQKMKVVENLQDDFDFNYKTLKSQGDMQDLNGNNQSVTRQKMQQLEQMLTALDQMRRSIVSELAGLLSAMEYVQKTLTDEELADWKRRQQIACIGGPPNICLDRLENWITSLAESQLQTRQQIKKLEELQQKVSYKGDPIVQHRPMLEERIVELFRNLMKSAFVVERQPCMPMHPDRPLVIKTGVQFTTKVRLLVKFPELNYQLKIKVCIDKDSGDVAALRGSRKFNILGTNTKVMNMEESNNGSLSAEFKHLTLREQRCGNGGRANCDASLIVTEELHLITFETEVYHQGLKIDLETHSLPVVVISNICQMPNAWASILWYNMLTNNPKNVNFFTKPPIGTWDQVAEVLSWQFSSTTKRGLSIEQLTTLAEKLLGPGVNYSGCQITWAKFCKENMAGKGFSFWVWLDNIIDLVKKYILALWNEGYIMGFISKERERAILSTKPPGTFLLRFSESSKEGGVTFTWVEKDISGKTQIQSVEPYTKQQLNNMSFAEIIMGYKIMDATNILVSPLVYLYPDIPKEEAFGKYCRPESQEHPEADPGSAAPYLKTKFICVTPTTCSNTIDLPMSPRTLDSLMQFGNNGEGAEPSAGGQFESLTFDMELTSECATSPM
# Paired box protein Pax-6 (Homo sapiens), sequence (P26367 whole entry, looked up): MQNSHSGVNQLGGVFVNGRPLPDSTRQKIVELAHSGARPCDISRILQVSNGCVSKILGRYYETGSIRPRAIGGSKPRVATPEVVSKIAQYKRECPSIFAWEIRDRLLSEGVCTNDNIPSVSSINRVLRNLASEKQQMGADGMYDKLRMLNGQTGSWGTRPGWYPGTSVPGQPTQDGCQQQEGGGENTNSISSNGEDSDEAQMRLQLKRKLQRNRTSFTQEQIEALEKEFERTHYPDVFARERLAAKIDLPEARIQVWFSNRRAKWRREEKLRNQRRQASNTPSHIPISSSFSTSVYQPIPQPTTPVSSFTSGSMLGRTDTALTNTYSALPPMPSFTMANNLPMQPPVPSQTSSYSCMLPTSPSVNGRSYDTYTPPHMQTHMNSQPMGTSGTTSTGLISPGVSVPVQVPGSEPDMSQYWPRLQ
smiles,measurement,setting,value
ClCC(Cl)Cl,outcome,[1],inactive
same,outcome,[2],inactive
same,outcome,[3],inactive
same,outcome,[4],inactive
same,outcome,[5],inactive
same,outcome,[6],inactive
same,outcome,[7],inactive
same,outcome,[8],inactive
same,outcome,[9],inactive
same,outcome,[10],inactive
same,outcome,[11],inactive
same,outcome,[12],inactive
same,outcome,[13],inactive
same,outcome,[14],inactive
same,outcome,[15],inactive
same,outcome,[16],inactive
same,outcome,[17],inactive
same,outcome,[18],inactive
same,outcome,[19],inactive
same,outcome,[20],inactive
CC(C)C#N,outcome,[1],inactive
same,outcome,[2],inactive
same,outcome,[3],inactive
same,outcome,[4],inactive
same,outcome,[5],inactive
same,outcome,[6],inactive
same,outcome,[7],inactive
same,outcome,[8],inactive
same,outcome,[9],inactive
same,outcome,[10],inactive
same,outcome,[11],inactive
same,outcome,[12],inactive
same,outcome,[13],inactive
same,outcome,[14],inactive
same,outcome,[15],inactive
same,outcome,[16],inactive
same,outcome,[17],inactive
same,outcome,[18],inactive
same,outcome,[19],inactive
same,outcome,[20],inactive
ClCCCCCCCl,outcome,[1],inactive
same,outcome,[2],inactive
same,outcome,[3],inactive
same,outcome,[4],inactive
same,outcome,[5],inactive
same,outcome,[6],inactive
same,outcome,[7],inactive
same,outcome,[8],inactive
same,outcome,[9],inactive
same,outcome,[10],inactive
same,outcome,[11],inactive
same,outcome,[12],inactive
same,outcome,[13],inactive
same,outcome,[14],inactive
same,outcome,[15],inactive
same,outcome,[16],inactive
same,outcome,[17],inactive
same,outcome,[18],inactive
same,outcome,[19],inactive
same,outcome,[20],inactive
C=CCN(CC=C)C(=O)C(Cl)Cl,outcome,[1],inactive
same,outcome,[2],inactive
same,outcome,[3],inactive
same,outcome,[4],inactive
same,outcome,[5],inactive
same,outcome,[6],inactive
same,outcome,[7],inactive
same,outcome,[8],inactive
same,outcome,[9],inactive
same,outcome,[10],inactive
same,outcome,[11],inactive
same,outcome,[12],inactive
same,outcome,[13],inactive
same,outcome,[14],inactive
same,outcome,[15],inactive
same,outcome,[16],inactive
same,outcome,[17],inactive
same,outcome,[18],inactive
same,outcome,[19],inactive
same,outcome,[20],inactive
c1ccc2c(c1)CCCC2,outcome,[1],inactive
same,outcome,[2],inactive
same,outcome,[3],inactive
same,outcome,[4],inactive
same,outcome,[5],inactive
same,outcome,[6],inactive
same,outcome,[7],inactive
same,outcome,[8],inactive
same,outcome,[9],inactive
same,outcome,[10],inactive
same,outcome,[11],inactive
same,outcome,[12],inactive
same,outcome,[13],inactive
same,outcome,[14],inactive
same,outcome,[15],inactive
same,outcome,[16],inactive
same,outcome,[17],inactive
same,outcome,[18],inactive
same,outcome,[19],inactive
same,outcome,[20],inactive
CN1C[C@H](C(=O)N[C@]2(C)O[C@@]3(O)[C@@H]4CCCN4C(=O)[C@H](Cc4ccccc4)N3C2=O)C=C2c3cccc4[nH]cc(c34)C[C@H]21,outcome,[1],inactive
same,outcome,[2],inactive
same,outcome,[3],inactive
same,AC50,[4],23.1 µM (active)
same,outcome,[5],inactive
same,outcome,[6],inactive
same,outcome,[7],inactive
same,outcome,[8],inactive
same,outcome,[9],inactive
same,outcome,[10],inactive
same,outcome,[11],inactive
same,outcome,[12],inactive
same,outcome,[13],inactive
same,outcome,[14],inactive
same,outcome,[15],inactive
same,outcome,[16],inactive
same,outcome,[17],inactive
same,outcome,[18],inactive
same,outcome,[19],inactive
same,AC50,[20],94.2 µM (active)
C=CC(=O)OC,outcome,[1],inactive
same,outcome,[2],inactive
same,outcome,[3],inactive
same,outcome,[4],inactive
same,outcome,[5],inactive
same,outcome,[6],inactive
same,outcome,[7],inactive
same,outcome,[8],inactive
same,outcome,[9],inactive
same,outcome,[10],inactive
same,outcome,[11],inactive
same,outcome,[12],inactive
same,outcome,[13],inactive
same,outcome,[14],inactive
same,outcome,[15],inactive
same,outcome,[16],inactive
same,outcome,[17],inactive
same,outcome,[18],inactive
same,outcome,[19],inactive
same,outcome,[20],inactive
